Only some compounds are listed: those with a hit (about 4.1% of all), similar ones and a draw of the others.
MITF TRPM1 inh: MITF TRPM1 promoter inhibition in SK-MEL-5 cells; actives 0.83% (n = 330,000); SK-MEL-5 TRPM1 promoter luciferase, 24 h; inhibition, % at 12.5 µM;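 active means mean inhibition across replicates of 60% or more, whatever share of single replicates reaches that level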
Peg3 promoter: inhibitors of Peg3 promoter | actives 1.7% (n = 360,000) | HeLa PEG-Prom luciferase reporter, luminescence, overnight | inhibition, % at 20 µM;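 active means inhibition of at least 50% at 20 µM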
EBV LMP1 NFkB: reduces LMP1-driven NF-kappaB luciferase signal; LMP1-induced NF-kappaB luciferase reporter cells, luminescence; inhibition, % at 12.5 µM; actives 0.69% (n = 350,000); in the data active means inhibition above about 41%;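 further: 0% = neutral control wells and 100% = reference inhibitor control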
Shn3 3UTR inh: inhibitors of Schnurri-3 3'UTR reporter in osteoblasts. Clone20 osteoblast Shn3 3'UTR firefly luciferase, 24 h. inhibition, % at 12.5 µM. actives 0.52% (n = 360,000). AID 588674;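 active means mean inhibition of at least 75% with every replicate also reaching 75%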;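 further: 0% = median of neutral control wells and 100% = pilot-screen positive control compound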
TROY signal inh: inhibitors of TROY-dependent NF-kB signaling. Q293 LMP1-TROYcd NF-kB luciferase reporter, 4 h. inhibition, % at 10 µM. actives 0.98% (n = 360,000);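 active means compounds whose plate-normalised and pattern-corrected inhibition of the luciferase reporter signal at the single screening dose is 50% or more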
TWEAK-Fn14 inh: TWEAK-Fn14 signaling inhibition | actives 2% (n = 360,000) | inhibition, % at 10 µM | AID 1159606 | TWEAK-stimulated Fn14 reporter cells, luciferase luminescence, 8 h; in the data active means inhibition above about 50%
* marks the source's active call; other numbers are inactive results; x = no result shown; ! = a repeat was not active.

SMILES	MITF TRPM1 inh	Peg3 promoter	EBV LMP1 NFkB	Shn3 3UTR inh	TROY signal inh	TWEAK-Fn14 inh
CC(OC(=O)CCN=C1NS(=O)(=O)c2ccccc21)C(=O)NCc1ccccc1 (stereo unspecified)	8	-11	-14	-2	-13	-4
CC1Cc2ccccc2N1c1ncnc(N)c1[N+](=O)[O-] (stereo unspecified)	34	17	76*	16	68*	93*
N#Cc1cc(N2CCCCC2)c([N+](=O)[O-])cc1C#N	-2	8	-3	6	9	-1
Nc1nc(N)nc(-c2cc(F)ccc2O)n1	1	-28	36	-21	-8	25
Nc1cc2c(cc1Br)-c1c(C(=O)O)cccc1C2O (stereo unspecified)	-14	-4	23	86*	9	-13
O=C(Nc1cccc(-c2cnc3ccccc3n2)c1)c1cccc(NC(=O)c2ccco2)c1	36	46	-45	24	14	55*
O=C(C1=NN(c2ccccc2)C(=O)CC1)N1CCc2ccccc2C1	10	6	3	5	-38	10
COCCn1ccc2c(OCC(=O)Nc3cc(OC)ccc3OC)cccc2c1=O	9	52*	2	-5	-10	-8
CCOC(=O)c1cnc2ccccc2c1Nc1ccc2c(c1)OCCO2	31	21	14	43	77*	92*
COc1cc(-c2nc(-c3ccccc3)c(-c3cccs3)[nH]2)cc(OC)c1O	2	20	-4	4	-9	15
Cc1nc2sc(-c3ccccc3)cc2c(=O)n1N	45	58*	62*	x	61*	94*
CC(=O)c1ccc(OCCCC(=O)Nc2cccc(S(=O)(=O)N3CCCCC3)c2)cc1	6	23	5	16	24	4
Oc1ccc2ccccc2c1-c1sc(Nc2ccccc2)n[n+]1-c1ccc(F)cc1	2	-20	0	-7	-20	-11
CC(=O)c1sc(NC(=O)C=C(C)C)nc1C	-33	-102	-14	-24	-39	-12
O=S(=O)(c1cnc(Cl)c(Cl)c1)N1CCc2ccccc21	15	42	-2	9	10	22
COC(=O)c1cc(=O)n(Cc2ccc(OC)c(OC)c2)c(=Nc2ccc(F)cc2)s1	16	81*	10	17	28	65*
COCCCNC(=O)c1ccc2c3c(onc13)-c1ccccc1C2=O	83*	-135	-8	-44	-20	6
c1ccc(-c2noc(-c3ccco3)n2)nc1	-19	-131	4	-46	-16	53*
Cc1ccc2nc(Cl)c(/C=N/NC(=O)c3ccccc3O)cc2c1	-1	-1	-2	4	52*	-10
N=c1n(CCO)c2ccccc2n1CCOc1ccc(Cl)cc1Cl	4	103*	-57	12	-3	-7
Cc1cc(OC(C)C(=O)NCCN2CCOCC2)c2c(C)cc(=O)oc2c1 (stereo unspecified)	-1	10	6	5	-13	0
COC(=O)c1cn(CC(=O)Nc2ccccc2C)c2ccccc12	9	13	13	-51	-3	1
Cc1c(N=Cc2nc3ccccc3[nH]2)c(=O)n(-c2ccccc2)n1C	-5	-12	-8	-17	-34	-16
Nc1ncnc2oc(-c3ccco3)c(-c3ccco3)c12	10	40	2	-3	-6	76*
COc1ccc(CNC(=S)NC2CCCC2)cc1	10	8	-3	3	10	13
SMILES	MITF TRPM1 inh	Peg3 promoter	EBV LMP1 NFkB	Shn3 3UTR inh	TROY signal inh	TWEAK-Fn14 inh
O=C(c1ccc(S(=O)(=O)Nc2ccccc2F)cc1)N1CCC1	-6	6	3	11	0	-4
Cc1ccccc1Cn1c(O)c(N=NC(=S)Nc2ccccc2F)c2ccccc21	13	22	44*	25	-16	-8
Cc1ccc(NS(=O)(=O)c2cc([N+](=O)[O-])ccc2NNC(=S)Nc2cc(C)ccc2C)c(C)c1	37	38	16	74	53*	68*
CC(=O)/C=C/c1ccc2ccccc2n1	18	103*	21	-39	-7	64*
CC[N+]1=C(C)C(C)(C)c2cc(C)ccc21	15	7	5	89*	24	69*
COc1cccc(C(=O)NCC2(c3ccccc3)CCCC2)c1OC	6	8	2	24	-4	-5
COc1ccc(NC(=O)CSc2nnc(-c3cccnc3)s2)cc1	-6	-47	-3	-12	9	0
CC(OC(=O)c1ccc([N+](=O)[O-])s1)C(=O)NC1CCCCC1C (stereo unspecified)	78*	4	10	-9	-15	14
COC(=O)[C@]12CCCCC=C1N(Cc1cccc3ccccc13)C(=O)[C@H](CC(=O)NCc1ccc(OC)c(OC)c1)C2	x	x	x	x	63*	97*
CCN(CC)CCCCCC(=O)Nc1ccccc1C(=O)Nc1ccccc1	16	0	5	-12	3	-11
CCN(CC)S(=O)(=O)c1cccc2cc(C(=O)O)c(O)cc12	-2	14	4	-4	x	79*
O=C(NC(Cc1c[nH]c2ccccc12)C(=O)Nc1ccc(F)c([N+](=O)[O-])c1)c1cccs1 (stereo unspecified)	-8	6	50*	15	-20	-9
O=[N+]([O-])c1ccc(NN=Cc2cccc3ccccc23)nc1	-26	-72	-21	-25	-38	-39
CC(=O)c1ccc(OCC(C)Oc2ccc(C#N)cc2)cc1 (stereo unspecified)	8	3	-1	-26	13	-9
Cc1cccc(-c2nnc(-c3ccc4ccccc4c3)o2)c1	-46	-222	8	-10	23	55*
CCOc1ccc2nc(NC3=NC(C)(C)C=C(C)N3)nc(C)c2c1	12	53*	-32	32	2	-80
O=C(COC(=O)C1(c2ccccc2)CC1)NNC(=O)c1ccccc1F	5	18	3	0	-3	3
Cc1cccc(CN2C(=O)c3ccccc3Sc3ccc(C(=O)NCCCN4CCOCC4)cc32)c1	-2	6	6	3	-1	21
O=C(Nc1ccccc1Oc1ccccc1)c1cc([N+](=O)[O-])ccc1Cl	6	37	21	-40	-17	54*
CCOc1ccc(CCn2c(-c3ccco3)nc3ccccc3c2=O)cc1OCC	-1	54*	36	11	4	33
NCC12CC3CC(C1)CC(c1ccc(Br)cc1)(C3)C2	-7	104*	1	48	-65	-55
O=C(Nc1cccc(Cl)c1Cl)C1CC(=O)N(c2ccc(Br)cc2)C1 (stereo unspecified)	22	24	7	87*	16	-6
O=C(CCCN1C(=O)/C(=C\c2ccco2)SC1=S)Nc1ccc2ccccc2c1	-3	15	-1	8	17	59*

Screening results deposited in PubChem BioAssay by several laboratories.
